Data published in PubChem BioAssay AID493205 (National Center for Advancing Translational Sciences (NCATS), 2011).
This is one part of the list. Entries that show only a call come without a potency. Results filed as inconclusive are left out. Active and inactive are the calls of the source. Calls come from the whole dose curve; as a rule, active = well fitted inhibition curve with a large enough effect; inconclusive = small, poorly fitted or top-dose-only effect, or effect the other way; inactive = no such curve, though single readings can be large or run the other way.

Biological target: Muscleblind-like protein 1 (Homo sapiens) (UniProt Q9NR56)
Assay: qHTS Assay for Inhibitors of MBNL1-poly(CUG) RNA binding: Initial hit validation in AlphaScreen assay for MBNL1-(CUG)12 binding
Conditions: AlphaScreen MBNL1-His / biotin-(CUG)12 binding; series mostly up to 57.7 µM
From the text: NIH Chemical Genomics Center [NCGC] NIH Molecular Libraries Probe Production Centers Network [MLPCN] MLPCN Grant: R03 MH087421-01 Assay Submitter (PI): Charles Thornton NCGC Assay Overview: Expanded CTG repeats in the 3' untranslated region of the DM protein kinase (DMPK) gene causes type I myotonic dystrophy (DM1). DM1 is a multi-systemic disease with a prevalence of 1/7000. Clinical features include myotonia, progressive muscle weakness and wasting, cardiac arrhythmia, insulin resistance, hypersomnolence, cataracts, and other symptoms. The pathogenic effect of expanded CTG repeats stems from deleterious effects of the mutant transcript. CUGexp mRNA accumulates in nuclear foci and sequesters proteins of the muscleblind family, of which MBNL1 is the most common family member in skeletal muscles. The binding interaction between MBNL1 and CUGexp tracts leads to deregulation of alternative splicing and is therefore a key molecular step in the pathogenesis of DM1. […]
NCGC Assay Protocol Summary: This is a proximity-based binding assay with MBNL1-His and Biotin-(CUG)12 RNA. […] The AC50 values were determined from concentration-response data modeled with the standard Hill equation Assay buffer: 20mM HEPES, 110mM KCl, 10mM NaCl, 2mM MgCl2, 2mM CaCl2, 5mM DTT, 0.1% BSA, 0.05% Tween 20 1536-well assay protocol for the MBNL1-(CUG)12 binding assay: (1) Add 2 ul/well 20nM MBNL1-His, 20nM Biotin-(CUG)12 (2) Add 23 nL compounds in DMSO solution. […] (3) Add 1 ul of Nickel-coated AlphaScreen acceptor beads (6.25 ng/ul final concentration) (4) Incubate 30 min at room temperature (5) Add 1 ul of Streptavidin-conjugated AlphaScreen donor beads (6.25 ng/ul final concentration) (6) Incubate 60 min at room temperature (7) Detect the assay plate in a EnVision plate reader (PerkinElmer) with AlphaScreen protocol Keywords: mytonic dystrophy type I, DM1, muscleblind like 1, MBNL1, CUG expansion, protein-RNA binding inhibitor, high throughput screening, MLSMR, MLSCN, NIH Roadmap, qHTS and NCGC

Chain of Muscleblind-like protein 1 (Homo sapiens) (Q9NR56 whole entry, looked up): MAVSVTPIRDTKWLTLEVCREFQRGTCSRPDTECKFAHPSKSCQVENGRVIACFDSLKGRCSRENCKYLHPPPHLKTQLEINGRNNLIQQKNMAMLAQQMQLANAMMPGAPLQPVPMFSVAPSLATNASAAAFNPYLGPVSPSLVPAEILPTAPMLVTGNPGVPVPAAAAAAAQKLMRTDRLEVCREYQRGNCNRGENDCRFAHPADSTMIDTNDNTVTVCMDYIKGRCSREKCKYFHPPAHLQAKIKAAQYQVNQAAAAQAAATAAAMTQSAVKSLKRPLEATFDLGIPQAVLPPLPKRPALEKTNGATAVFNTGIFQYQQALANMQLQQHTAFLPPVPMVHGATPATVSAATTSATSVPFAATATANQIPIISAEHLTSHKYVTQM

Row | Compound | Potency
1 | CCOC(=O)c1c(C)[nH]c2c1-c1ccccc1C(=O)C2=O | 4.11 µM (active)
2 | COc1ccc(Cc2n[nH]c(=S)n2NC(=O)Nc2ccc(C)cc2)cc1 | inactive
3 | COc1cccc(NC(=O)Cn2cnc3sc(C)c(S(=O)(=O)N4CCN(C)CC4)c3c2=O)c1 | inactive
